Among the test systems are NCI-H23 lung; NCI-H226 lung; NCI-H322M lung; HOP-62 NSCLC; NCI-H460 lung; HOP-92 NSCLC; NCI-H522 lung; A549/ATCC NSCLC; 786-0 renal; COLO 205 colon; DU-145 prostate; K-562 leukemia; MALME-3M melanoma; MDA-MB-231 breast; RXF 393 renal; SF-268 CNS; SF-295 CNS; SF-539 CNS; UACC-257 melanoma; M14 melanoma.
What all share (test): NCI-60 one-dose screen, 48 h (100 = growth as untreated, 0 = no growth, -100 = all killed)
Common to all, as to settings: 10 µM unless noted

About 83,000 compounds went through this panel and 20% of them were active in at least one assay; those are over-represented in the sample as a whole.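 Percent growth is the endpoint: 0 to 100 indicates growth inhibition (40 means 60% inhibition), 0 means no net growth, and negative values indicate cell death.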 Unmarked numbers belong to inactive results. Calls of active or inactive are those of the source. The calls were made as follows: active = growth percent below 10; inactive = the rest.

Consider `COc1cc(-c2cn(-c3ccc(Cl)c(Cl)c3)c(=O)[nH]2)cc(OC)c1OC`, for which the growth with NCI-H23 lung was 92.4%; with NCI-H226 lung it was 93.1%; in the experiment on NCI-H322M lung it was 69.7%; with HOP-62 NSCLC, -1.73% (active); with NCI-H460 lung it was 96.7%; in the experiment with HOP-92 NSCLC it was 82%. Besides, the growth was 74.5% in the experiment on NCI-H522 lung; 89.7% in the experiment with A549/ATCC NSCLC; 14.4% in the experiment with 786-0 renal; 105% in the experiment on COLO 205 colon; 100% in the experiment on DU-145 prostate; 84.3% in the experiment on K-562 leukemia. The growth was 60.9% with MALME-3M melanoma; 71.5% in the experiment on MDA-MB-231 breast; 86.4% with RXF 393 renal; 87.6% in the experiment with SF-268 CNS; 104% in the experiment on SF-295 CNS; 91.3% with SF-539 CNS. Further, the growth is 87.4% in the experiment with UACC-257 melanoma and 95.2% with M14 melanoma.
Regarding `COc1cc(C2=NNC(c3ccc(N(C)C)cc3)C2)cc(OC)c1OC` (stereo not given), the growth with NCI-H23 lung was 36.1%; with NCI-H226 lung, 62.2%; in the experiment on NCI-H322M lung, 46.2%; with HOP-62 NSCLC it was 36.4%; in the experiment on NCI-H460 lung, 10.5%; in the experiment with HOP-92 NSCLC, 29.2%. In addition, the growth with NCI-H522 lung is -6.25% (active); in the experiment on A549/ATCC NSCLC, 24.5%; in the experiment with 786-0 renal it was 23%; in the experiment on COLO 205 colon, 5.74% (active); in the experiment with DU-145 prostate, 3.51% (active); in the experiment with K-562 leukemia it was -9.17% (active). For the same compound, the growth was 83.7% in the experiment on MALME-3M melanoma; 31.9% in the experiment with MDA-MB-231 breast; -31.7% (active) in the experiment on RXF 393 renal; 55.7% with SF-268 CNS; 30.3% in the experiment with SF-295 CNS; -39.2% (active) with SF-539 CNS. The growth in the experiment on UACC-257 melanoma was 62.6%; in the experiment on M14 melanoma, 21.7%.
In the case of `CCC[S@@](=O)c1ccc2nc(NC(=O)OC)[nH]c2c1`, the growth in the experiment with NCI-H23 lung is 93.3%; in the experiment with NCI-H226 lung, 85.6%; with NCI-H322M lung it was 96%; with HOP-62 NSCLC, 66.2%; with NCI-H460 lung, 99.5%; in the experiment on HOP-92 NSCLC it was 84%. Moreover, the growth was 59.9% in the experiment on NCI-H522 lung; 65.7% with A549/ATCC NSCLC; 91.6% with 786-0 renal; 96.4% in the experiment on COLO 205 colon; 107% with DU-145 prostate; 40.9% in the experiment on K-562 leukemia. The growth in the experiment with MALME-3M melanoma was 89.2%; in the experiment with MDA-MB-231 breast, 83.3%; with RXF 393 renal it was 95.2%; with SF-268 CNS, 96.1%; in the experiment on SF-295 CNS it was 88%; in the experiment on SF-539 CNS, 90.8%. Besides, the growth with UACC-257 melanoma was 57%; with M14 melanoma it was 73.2%.
`Cc1ccn2c3c(c(C(=O)O)c2c1)C(=O)c1ccccc1C3=O`: the growth in the experiment with NCI-H23 lung is 2.03% (active); in the experiment on NCI-H226 lung, 114%; in the experiment with NCI-H322M lung it was 6.55% (active); in the experiment with HOP-62 NSCLC, 45.5%; in the experiment with NCI-H460 lung, -22.4% (active); with HOP-92 NSCLC, 96.8%. Besides, the growth is 82.5% with NCI-H522 lung; -39.6% (active) in the experiment on A549/ATCC NSCLC; 84.2% in the experiment on 786-0 renal; 42.1% in the experiment on COLO 205 colon; -55.7% (active) with DU-145 prostate; 85.4% with K-562 leukemia. Besides, the growth in the experiment with MALME-3M melanoma is -62.7% (active); in the experiment with MDA-MB-231 breast, 77.2%; in the experiment on RXF 393 renal it was 56.9%; in the experiment on SF-268 CNS it was 80.3%; with SF-295 CNS, 26.9%; in the experiment on SF-539 CNS, 65.8%. Further, the growth with UACC-257 melanoma is 56.4%; in the experiment with M14 melanoma it was -43.5% (active).
As for `Cc1cccc(C)c1Nc1nnc(-c2ccc(F)cc2)o1`, the growth with NCI-H23 lung was 92.4%; with NCI-H226 lung, 96.1%; in the experiment with NCI-H322M lung it was 93.4%; in the experiment on HOP-62 NSCLC, 107%; in the experiment with NCI-H460 lung, 104%; in the experiment on HOP-92 NSCLC, 95.5%. Further, the growth is 112% with NCI-H522 lung; 104% in the experiment on A549/ATCC NSCLC; 112% in the experiment on 786-0 renal; 100% in the experiment with COLO 205 colon; 99.9% in the experiment with DU-145 prostate; 118% with K-562 leukemia. Besides, the growth with MALME-3M melanoma was 96.5%; with MDA-MB-231 breast it was 104%; in the experiment on RXF 393 renal, 98.5%; with SF-268 CNS, 96.2%; in the experiment with SF-295 CNS, 102%; in the experiment on SF-539 CNS it was 99.7%. Further, the growth in the experiment on UACC-257 melanoma was 116%; in the experiment on M14 melanoma it was 96.8%.
`N#CC1C(c2ccc(Cl)cc2)=Nc2c(c(-c3ccccc3)nn2-c2ccccc2)C12C(=O)Nc1ccc(Cl)cc12` (stereo not given): the growth was 50.7% in the experiment with NCI-H23 lung; 61.5% in the experiment on NCI-H226 lung; 79.2% with NCI-H322M lung; 57.9% with HOP-62 NSCLC; 22.3% in the experiment on NCI-H460 lung; -8.89% (active) in the experiment with HOP-92 NSCLC. The growth in the experiment with NCI-H522 lung was 55.9%; with A549/ATCC NSCLC it was 27.2%; in the experiment on 786-0 renal, 42.9%; with COLO 205 colon, 51%; in the experiment with DU-145 prostate, 74%; in the experiment with K-562 leukemia, 19.1%. Also, the growth was 70.3% in the experiment with MALME-3M melanoma; 41.2% with MDA-MB-231 breast; 28.3% with RXF 393 renal; 39.1% with SF-268 CNS; 28.1% in the experiment with SF-295 CNS; 43.8% with SF-539 CNS. In addition, the growth is 53.6% in the experiment on UACC-257 melanoma and 34.6% in the experiment on M14 melanoma.
On to `COc1ccc(C(=O)c2cc(F)c(F)c(OC)c2F)cc1OC(=O)CCl`, for which the growth in the experiment with NCI-H23 lung is 58.3%; with NCI-H226 lung, 105%; in the experiment with NCI-H322M lung, 75.8%; in the experiment on HOP-62 NSCLC, 39%; with NCI-H460 lung it was 20.5%; in the experiment on HOP-92 NSCLC, 52.9%. The growth in the experiment with NCI-H522 lung was 30.6%; with A549/ATCC NSCLC it was 53.8%; in the experiment on 786-0 renal, 89.6%; with COLO 205 colon, 108%; in the experiment on DU-145 prostate, 57.2%; in the experiment with K-562 leukemia it was 15.7%. The growth in the experiment with MALME-3M melanoma was 57%; in the experiment on MDA-MB-231 breast, 48.8%; in the experiment on RXF 393 renal, 69.7%; in the experiment on SF-268 CNS it was 58.7%; in the experiment with SF-295 CNS it was 85.2%; in the experiment on SF-539 CNS it was 25.6%. For the same compound, the growth in the experiment on UACC-257 melanoma was 72%; in the experiment with M14 melanoma it was -3.12% (active).
As to `COc1cc2c(Nc3ccc(NC(=O)Nc4ccc(Cl)c(C(F)(F)F)c4)c(Cl)c3)ncnc2cc1OCCCN1CCN(C)CC1`, the growth in the experiment on NCI-H23 lung was 17.2%; in the experiment on NCI-H226 lung, 73.9%; in the experiment on NCI-H322M lung it was 11.3%; with HOP-62 NSCLC, -15% (active); in the experiment with NCI-H460 lung, -70.4% (active); in the experiment with HOP-92 NSCLC, 27%. The growth is -60.4% (active) with NCI-H522 lung; 20.8% in the experiment on A549/ATCC NSCLC; 6.31% (active) with 786-0 renal; -43.2% (active) in the experiment with COLO 205 colon; 2.84% (active) in the experiment with DU-145 prostate; -61% (active) with K-562 leukemia. Moreover, the growth in the experiment with MALME-3M melanoma was -50.8% (active); in the experiment with MDA-MB-231 breast it was -60.2% (active); with RXF 393 renal, -40.5% (active); with SF-268 CNS it was 20.2%; with SF-295 CNS, -67.3% (active); in the experiment on SF-539 CNS it was -77.9% (active). The growth with UACC-257 melanoma is 54.6%; in the experiment on M14 melanoma, 0.0561% (active).

The values are drawn from PubChem BioAssay (NCI).
